# Reference: PubChem BioAssay (NCI)
# The panel holds about 83,000 compounds, 20% with a hit somewhere; the sample as a whole holds those more often.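 How to read the values: 0–100, growth inhibition (40 = 60% inhibited); 0, no net growth; -100 to 0, cell death (-40 = 40% of starting cells died; -100 = all dead).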 Unmarked numbers belong to inactive results. Active and inactive are the calls of the source. The calls were made as follows: active = growth percent below 10; inactive = the rest.
# What was measured:
# Assay in all cases: NCI-60 one-dose screen, 48 h (100 = growth as untreated, 0 = no growth, -100 = all killed)
# Details in all cases: 10 µM unless noted
# [1] = test system: DU-145 prostate
# [2] = test system: K-562 leukemia
# [3] = test system: MALME-3M melanoma
# [4] = test system: MDA-MB-231 breast
# [5] = test system: RXF 393 renal
# [6] = test system: SF-268 CNS
# [7] = test system: SF-295 CNS
# [8] = test system: SF-539 CNS
# [9] = test system: UACC-257 melanoma
# [10] = test system: HCT-15 colon
# [11] = test system: HT29 colon
# [12] = test system: SNB-75 CNS
# [13] = test system: U251 CNS
# [14] = test system: PC-3 prostate
# [15] = test system: SK-MEL-5 melanoma
# [16] = test system: UACC-62 melanoma
# [17] = test system: LOX IMVI melanoma
# [18] = test system: SK-MEL-28 melanoma
# [19] = test system: M14 melanoma
# [20] = test system: SNB-19 CNS
SMILES,growth [1],growth [2],growth [3],growth [4],growth [5],growth [6],growth [7],growth [8],growth [9],growth [10],growth [11],growth [12],growth [13],growth [14],growth [15],growth [16],growth [17],growth [18],growth [19] [%],growth [20] [%]
O=C(/C=C/c1ccccc1)c1ccc2ccccc2c1,105%,56.9%,95.9%,94.3%,96.5%,94.8%,107%,99.2%,87.9%,48.5%,54.7%,107%,93.2%,90.1%,92%,92.6%,89.3%,108%,,
CC12CC(C#N)CCC1O2 (stereo unspecified),127%,101%,128%,104%,119%,110%,,96.6%,98.3%,118%,109%,100%,103%,101%,111%,109%,108%,109%,107,111
CC(C)OCCCNCC(=O)Nc1ccc(S(=O)(=O)c2ccc(NC(=O)CNCCCOC(C)C)cc2)cc1,113%,36.8%,99.7%,50.9%,92.8%,106%,,79.4%,106%,120%,27.4%,85.5%,85.6%,87%,82.4%,107%,78.7%,,100,103
COc1cc(-c2cc(-c3ccc(Nc4nc(Nc5ccccc5)nc(Nc5ccc(Cl)cc5)n4)cc3)nc(N)n2)cc(OC)c1OC,94.7%,23.8%,59.9%,59%,78.1%,86.6%,70.5%,77.4%,99.4%,62.3%,52.4%,56.2%,42.6%,,43.1%,49.7%,60.2%,86.9%,,79.6
O=C1Nc2ccccc2SC1C1SC(=S)N(Cc2ccccc2)C1=O (stereo unspecified),-34.7% (active),4.45% (active),53.7%,94.8%,,37.7%,63.2%,90.7%,88.3%,103%,12.9%,51.4%,98.3%,88.4%,95.9%,98.5%,86.2%,58.8%,94.5,107
CCCCNC(=O)NS(=O)(=O)c1ccc(N2N=C(c3ccc(C)cc3C)CC2c2ccc(N(C)C)cc2)cc1 (stereo unspecified),84.8%,44.4%,101%,80.1%,79.5%,79.9%,,62.6%,66.1%,35.3%,62%,75.4%,37%,38%,47%,54.8%,52.2%,,,75.6
COc1cc(C2CC(c3ccc(Nc4nc(Nc5ccc(F)cc5)nc(Nc5ccc(Cl)cc5)n4)cc3)=NN2C(C)=O)cc(OC)c1OC (stereo unspecified),110%,44.2%,67.9%,77.8%,71.5%,90.4%,339%,84.6%,122%,65.7%,46.3%,54.7%,62.6%,32.6%,60.1%,62%,82.8%,88.7%,,
COc1ccc(-c2cc(-c3ccc(Nc4nc(Nc5ccccc5)nc(Nc5ccc(Cl)cc5)n4)cc3)nc(N)n2)cc1,100%,23.7%,79.2%,49%,75.6%,75.8%,64.1%,76.9%,77.1%,76.6%,52%,55.6%,24.7%,,60.7%,58.8%,55%,84.8%,,68.7
Clc1ccc(-c2nnc(Cn3ccnc3)o2)cc1,115%,95.8%,120%,102%,,103%,119%,98.9%,111%,94.2%,102%,91.8%,106%,97.2%,112%,90.2%,112%,106%,87.1,95.5
O=C1Nc2ccccc2SC1c1ccccc1Cl (stereo unspecified),108%,41.2%,81.9%,98.9%,,87.8%,58.2%,109%,100%,110%,46%,34.5%,112%,92.8%,106%,101%,107%,104%,93.7,
COC1(CC[C@@H](C)COC2OC(CO)C(O)C(O)C2O)O[C@H]2C[C@H]3[C@@H]4CC=C5C[C@@H](OC6OC(CO)C(OC7OC(C)C(O)C(O)C7O)C(O)C6OC6OC(C)C(O)C(O)C6O)CC[C@]5(C)[C@H]4CC[C@]3(C)[C@H]2[C@@H]1C (stereo partly specified),-96.2% (active),-22.9% (active),-87.3% (active),-70% (active),-78.1% (active),-90.7% (active),-81.9% (active),-99% (active),-47.4% (active),-88.7% (active),-76.6% (active),-70.5% (active),-98.1% (active),,-65.1% (active),-92.1% (active),-95.9% (active),-95.7% (active),,
O=c1[nH]c(=O)n(C2CC(O)C(CO)O2)cc1CO (stereo unspecified),111%,82.3%,90.1%,102%,99.5%,99.8%,110%,95.7%,103%,98.7%,105%,84.3%,2.98% (active),,108%,79.2%,96.1%,101%,,30.2
C=C(C=O)[C@@H]1CC=C(C=O)CC1,-74.6% (active),-23.2% (active),-31.1% (active),-25.9% (active),,-16.7% (active),-15.7% (active),-60.4% (active),-9.83% (active),-12% (active),13.2%,32.9%,-8.31% (active),15.3%,-41.1% (active),-21.6% (active),-0.188% (active),-43.3% (active),14.8,55
NC(N)=N/N=C(/c1ccccc1)c1ccc(N)cc1,116%,113%,122%,103%,108%,115%,,103%,92.7%,106%,132%,122%,97.5%,127%,101%,91.2%,95%,150%,104,106
Cc1cc(=O)c2cc3nc(-c4cccnc4)oc3c(Br)c2o1,119%,84%,98.7%,111%,,107%,120%,106%,106%,106%,103%,,97.8%,99.6%,105%,104%,98%,119%,98.8,131
Cc1c(C(N)=O)sc2nc(C)n(/N=c3\scc(-c4ccccc4)n3Cc3ccccc3)c(=O)c12,42.2%,8.42% (active),60.5%,43%,-5.46% (active),21.3%,,22.2%,4.85% (active),14.9%,79.5%,54.8%,7.76% (active),1.97% (active),7.44% (active),27.7%,20.6%,48.2%,36.4,29.4
CCC(=O)OC1=C(C)SC2=NC(c3ccc(Cl)c(Cl)c3)=CC(c3cc(OC)c(OC)c(OC)c3)N21 (stereo unspecified),114%,103%,104%,90.2%,91%,102%,94.8%,90.9%,,89.8%,103%,76.9%,95.9%,91.8%,98.7%,87.8%,99.6%,104%,106,94.5
